The whole screen tested about 69,000 compounds, of which about 8,600 (12%) showed an effect of 50% or more. This is one part of a sample in which strong results are shown more often than they occur.

The record followed here is ChEMBL document CHEMBL4513216, “Probing the Open Global Health Chemical Diversity Library for Multistage-Active Starting Points for Next-Generation Antimalarials” (ACS Infect Dis, 2020).

The subject of this assay is Plasmodium berghei. Briefly: Screen against P. berghei liver stage (PbLuc), transformed with Luciferase, at 10uM. The assay is classed as functional, HepG2. To be noted: tested at 10 uM.
With `O=C(C1CCC1)N1CCC2(COCc3cnc(-c4cccnc4)nc32)C1` (stereo not given), the INHIBITION is -40.4%.

`Cc1n[nH]c(SCC(=O)NC(c2ccccn2)C(C)C)n1` (stereo not given): the INHIBITION stood at 58.7%.

As to `COCC1CC2(CCN(Cc3ccco3)CC2)CN1C(C)C` (stereo not given), the INHIBITION is recorded as 14.6%.

Consider `Cc1cc(C)n(CCCn2cncc2-c2ccc3c(c2)CC(C)N3C)n1` (stereo not given), for which the INHIBITION came out at 42.6%.

As for `Cc1ccc(CN2CCC3(CC2)C(=O)N(CC(C)C)CCN3C)s1`, the INHIBITION is on record as -31.9%.

`Cc1cccc(N2CC[C@@H]3[C@@H](CO[C@H]3CNS(C)(=O)=O)C2)n1`: the INHIBITION worked out at -39.4%.

For the compound `Cc1oc2c(c1C(=O)N1CC[C@H](O)[C@]3(CCCO3)C1)CCCC2`, the INHIBITION turned out to be 3.75%.

With `Cc1nnc(NC(=O)N2CCCCC2CCO)s1` (stereo not given), the INHIBITION is 44.3%.

As for `Cc1ncsc1C(=O)N1CCC(c2ccc3c(NC(C)C)n[nH]c3n2)C1` (stereo not given), the INHIBITION is -3.94%.

With `CNc1oc(-c2ccc(OC)c(S(=O)(=O)N(C)C)c2)nc1C#N`, the INHIBITION was 8.46%.

For the compound `COC(=O)c1ccc(C(=O)N2CCC(c3nnc(C)s3)CC2)cc1`, the INHIBITION is given as 20.4%.

For the compound `CCc1nc(C2CCCN2Cc2nccn2Cc2ccccc2)no1` (stereo not given), the INHIBITION amounted to 32%.

`CC(=O)N1CCN(CCCOc2ccccc2F)CC(C(N)=O)C1` (stereo not given): the INHIBITION is reported as 46%.

On to `CCN1CCC(CNCc2cc(OC)ccc2OC)C1` (stereo not given), for which the INHIBITION stood at 10.1%.

On to `Clc1ccc(CN2CCCCC2Cn2cncn2)c2ncccc12` (stereo not given), for which the INHIBITION is reported as 40.65%.

Take `CC(=O)N1CCCC(Cc2cnc(-n3ccnc3)cn2)C1` (stereo not given): the INHIBITION is reported as -33.4%.

In the case of `c1cncc(C2COC3(CCN(Cc4cccs4)CC3)C2)c1` (stereo not given), the INHIBITION is recorded as 0.618%.

As to `Cc1noc(C)c1-c1ccc(C2CCCN2C(=O)Cn2ccnc2)nc1` (stereo not given), the INHIBITION was found to be 53.2%.

In the case of `Cc1cc(CNC2CCc3nc(C(C)C)nn3C2)on1` (stereo not given), the INHIBITION is on record as 11.3%.

On to `Cc1cc(N(C)C)nc(N2CCN(C(C)c3nc(C)no3)CC2)n1` (stereo not given), for which the INHIBITION was -71.2%.

Regarding `COCCCC1(CO)CCCN(Cc2nccs2)C1` (stereo not given), the INHIBITION came to 75.2%.

As for `Cc1noc([C@@H]2C[C@H]3OCC[C@H]3N(Cc3ccoc3)C2)n1`, the INHIBITION came to 15.9%.

Consider `CN(CCN1CCCC1)c1nccc(N2CCN[C@H]3CS(=O)(=O)C[C@H]32)n1`, for which the INHIBITION was 45.3%.

With `Cc1cccc(N2CCC3(CCCC(=O)N3)CC2)n1`, the INHIBITION was -77.4%.

Take `Cc1ccc(SC2CCCC2)c(C(=O)NCCO)c1`: the INHIBITION was 90.7%.

As to `CC(Cn1cccn1)NC(=O)c1cc(C2CC2)nc2c1cnn2C` (stereo not given), the INHIBITION was -6.18%.

Turning to `c1cnn(CC2CN(c3ncnc4c3CCC4)CCO2)c1` (stereo not given), the INHIBITION worked out at -7.17%.

As to `CN(Cc1cccnc1N)Cc1cccc2ncccc12`, the INHIBITION amounted to 83%.

For `Cc1cc(OC(F)F)c(C(=O)N2CC[C@H](O)C2)s1`, the INHIBITION came to 3.58%.

As to `Cc1ccc2c(ccn2CC(=O)NC[C@@H]2CCCN3CCCC[C@H]23)c1`, the INHIBITION was found to be 47.4%.

As to `O=C(c1ccoc1)N1CC[C@H]2[C@H]1CCN2S(=O)(=O)C1CC1`, the INHIBITION is listed as 44.8%.

As to `Cc1ccc(-c2cnnc(N3CCCC3c3nccs3)n2)o1` (stereo not given), the INHIBITION amounted to 12.6%.

Turning to `O=C(NCCO)C1(CC2CC(c3ccc(F)cc3)=NO2)CCOCC1` (stereo not given), the INHIBITION is given as 22.8%.

Consider `CCc1cnc(CN(C(C)=O)C2CCN(Cc3nccn3C)C2)o1` (stereo not given), for which the INHIBITION is reported as -6.865%.

As for `CC(C)(CO)CCCNC(=O)NC1(c2ccccc2F)CC1`, the INHIBITION was determined as 9.16%.

`COc1ccc(C)cc1Nc1nc2c(C)nn(C)c2c(=O)n1C`: the INHIBITION was -2.13%.

As to `CCOc1ccc(C(=O)N(C)C)cc1NC(=O)c1ccsc1`, the INHIBITION worked out at -20.7%.

On to `Cc1ccnc(C2CN(c3ncccn3)C2)n1`, for which the INHIBITION came to 25.15%.

For the compound `CCN(CC(O)c1ccc(C)cc1)C(=O)NC(C)C` (stereo not given), the INHIBITION is recorded as 17.8%.

For `COc1cc(CNC(=O)Nc2nnc(C(C)C)s2)ccn1`, the INHIBITION is on record as -69.3%.

Consider `O=C(c1ccccc1)N1CCCn2c(CN3CCCCC3)nnc2C1`, for which the INHIBITION is given as 50.9%.

`O=C(NCc1nnc2n1CCC2)c1cccc(Br)c1`: the INHIBITION was determined as -57.5%.

Regarding `Cc1ccc2c(CC(=O)N(C)CCN(C)C)c(C)[nH]c2c1C`, the INHIBITION is 50.75%.

For the compound `O=C(c1c2c(N3CCCC3)ncnc2n2ccccc12)N1CCCC1`, the INHIBITION amounted to 47.4%.

Turning to `O=C(N[C@@H]1CN(Cc2ccc(F)cc2)C[C@H]1O)c1cscn1`, the INHIBITION was found to be 10%.

On to `O=C(NCc1ccco1)[C@@H]1CC[C@@H]2[C@@H](CCN2CC2CC2)O1`, for which the INHIBITION is listed as 12.3%.

With `COC(=O)c1ccc(N2CCN(C(=O)c3ccncc3)C(C)C2)cc1` (stereo not given), the INHIBITION is listed as 27.1%.

For the compound `Fc1ccccc1OC1CCN(CCn2cc3ccccc3n2)CC1`, the INHIBITION is 89.3%.

With `CN1CCN([C@@H]2CN(C(=O)CCOc3ccccc3)C[C@H]2O)CC1`, the INHIBITION stood at 6.08%.

Consider `CN(C)CC(=O)N1CCN(CC(O)c2ccc(F)cc2)CC1` (stereo not given), for which the INHIBITION stood at -11.4%.

With `Cn1cc(S(=O)(=O)N2CCCC2Cn2ccnc2)cn1` (stereo not given), the INHIBITION was 34.4%.

As for `COCCO[C@H]1CCN(C(=O)c2cccnc2)[C@H]1Cc1cnn(C)c1`, the INHIBITION amounted to 1.9%.

For the compound `CS(=O)(=O)CCn1ccc(NC(=O)c2c(F)cccc2F)n1`, the INHIBITION was 46.1%.

As for `Fc1ccccc1Cc1noc(CN2CCC(C3CCCCC3)C2)n1` (stereo not given), the INHIBITION is 49.9%.

For the compound `CC1CCN(c2ncc(C#N)c(N)n2)CC1`, the INHIBITION was -10.3%.
